Measured values taken from the supplement of paper PMC9262897, “Low-cost anti-mycobacterial drug discovery using engineered E. coli” (Nature Communications, 2022).
Counter-ions that a name gives are not always drawn. ± gives the standard deviation of the averaged measurements.

test system: E. coli TESEC Mtb DapB; assay: growth (OD600 after 10 h); higher = more growth (less inhibition); details: arabinose induction (level): High; compound 0.1 mM; raw OD600 reference: median of DMSO wells […], cell-free background 0.041
Protocol: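 TESEC E. coli strains in which the native enzyme is deleted and replaced by arabinose-inducible Mtb Asd, DapB, CysH or TrpD, each grown in its selective medium. Strains were screened against the Prestwick library at 0.1 mM and 1% DMSO in 384-well format at low and high arabinose induction. Growth is read as OD600 after 10 h in triplicate.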

Q: With `CN(C)CCN(Cc1ccc(Cl)cc1)c1ccccn1` [Chloropyramine hydrochloride] as the compound, how does the growth read?
A: The growth was 0.185 ± 0.02.

Q: With `O=C1NCCN1CCN1CCC(c2cn(-c3ccc(F)cc3)c3ccc(Cl)cc23)CC1` [Sertindole] as the compound, how does the growth read?
A: The growth was 0.102 ± 0.09.

Q: `O=C1NCC2(CCN(CCc3ccccc3)CC2)O1` [Fenspiride hydrochloride] was tested. Which growth did it give?
A: Its growth is 0.199 ± 0.011.

Q: Which growth does the source give for `CC(C)[C@H]1CC[C@H](C(=O)N[C@H](Cc2ccccc2)C(=O)O)CC1` [Nateglinide] here?
A: The growth was 0.1583 ± 0.001.

Q: `CCOC(=O)[C@H](CCc1ccccc1)N[C@@H](C)C(=O)N1CCC[C@H]1C(=O)O` [Enalapril maleate] was tested. Which growth did it give?
A: Its growth is 0.188 ± 0.018.

Q: How did the growth turn out when `CC1(C)O[C@@H]2[C@@H](CO[C@@]3(COS(N)(=O)=O)OC(C)(C)O[C@@H]23)O1` [Topiramate] was run?
A: Its growth is 0.19 ± 0.01.

Q: With `c1ccc2c(c1)CCCc1cc(NCCN3CCOCC3)nnc1-2` as the compound, how does the growth read?
A: Its growth is 0.179 ± 0.0094.

Q: How did the growth turn out when `CC[C@@H]1C(=O)OC[C@@H]1Cc1cncn1C` [Pilocarpine nitrate] was run?
A: The growth was 0.199 ± 0.016.

Q: With `Cn1ccnc1S` [Methimazole] as the compound, how does the growth read?
A: Its growth is 0.2 ± 0.0098.

Q: `NC[C@H]1O[C@H](O[C@H]2[C@H](O)[C@@H](O[C@H]3O[C@H](CO)[C@@H](O)[C@H](N)[C@H]3O)[C@H](N)C[C@@H]2N)[C@H](N)C[C@@H]1O` [Tobramycin] was tested. Which growth did it give?
A: The growth was 0.04757 ± 0.0004.

Q: For `O=C1C(CC[S+]([O-])c2ccccc2)C(=O)N(c2ccccc2)N1c1ccccc1` (stereo not given) [Sulfinpyrazone], which growth is on record?
A: The growth was 0.182 ± 0.0043.

Q: With `C=C1/C(=C\C=C2/CCC[C@]3(C)[C@@H]([C@H](C)CCCC(C)C)CC[C@@H]23)C[C@@H](O)C[C@@H]1O` [Alfacalcidol] as the compound, how does the growth read?
A: The growth was 0.234 ± 0.012.

Q: With `C[C@H](O)C(=O)Nc1c(I)c(C(=O)NC(CO)CO)c(I)c(C(=O)NC(CO)CO)c1I` [Iopamidol] as the compound, how does the growth read?
A: The growth was 0.221 ± 0.0036.

Q: For `CCCCNc1cc(C(=O)O)cc(S(N)(=O)=O)c1Oc1ccccc1` [Bumetanide], which growth is on record?
A: The growth was 0.209 ± 0.027.

Q: How did the growth turn out when `CN(C)CCCOc1nn(Cc2ccccc2)c2ccccc12` [Benzydamine hydrochloride] was run?
A: The growth was 0.192 ± 0.023.

Q: Which growth does the source give for `CCn1nc(C(=O)O)c(=O)c2cc3c(cc21)OCO3` [Cinoxacin] here?
A: The growth was 0.211 ± 0.013.

Q: With `CCCCOC(=O)c1ccc(N)cc1` [Butamben] as the compound, how does the growth read?
A: The growth was 0.23 ± 0.086.

Q: With `C#C[C@]1(O)CC[C@H]2[C@@H]3CCC4=CCCC[C@@H]4[C@H]3CC[C@@]21C` [Lynestrenol] as the compound, how does the growth read?
A: The growth was 0.174 ± 0.0039.

Q: `CCc1c2c(nc3ccc(OC(=O)N4CCC(N5CCCCC5)CC4)cc13)-c1cc3c(c(=O)n1C2)COC(=O)[C@]3(O)CC` [Irinotecan hydrochloride trihydrate] was tested. Which growth did it give?
A: Its growth is 0.227 ± 0.0094.

Q: With `CN(C)CCn1nnnc1SCC1=C(C(=O)O)N2C(=O)[C@@H](NC(=O)Cc3csc(N)n3)[C@H]2SC1` [Cefotiam hydrochloride] as the compound, how does the growth read?
A: The growth was 0.218 ± 0.018.

Q: How did the growth turn out when `O=S(=O)(O)c1cc(O)ccc1O` [Ethamsylate] was run?
A: Its growth is 0.191 ± 0.013.

Q: How did the growth turn out when `NNC(=O)c1ccncc1` [Isoniazid] was run?
A: Its growth is 0.194 ± 0.0035.

Q: With `O=C(O)/C=C/c1ccc(Cn2ccnc2)cc1` [Ozagrel hydrochloride] as the compound, how does the growth read?
A: Its growth is 0.176 ± 0.0061.

Q: With `NCCC[C@H](N)CC(=O)N[C@H]1CNC(=O)[C@H]([C@H]2C[C@H](O)NC(N)=N2)NC(=O)/C(=C/NC(N)=O)NC(=O)[C@H](CO)NC(=O)[C@H](CO)NC1=O` [Viomycin sulfate] as the compound, how does the growth read?
A: Its growth is 0.169 ± 0.0056.

Q: Which growth does the source give for `CC1CS(=O)(=O)CCN1/N=C/c1ccc([N+](=O)[O-])o1` (stereo not given) [Nifurtimox] here?
A: The growth was 0.188 ± 0.029.

Q: `CC(C)C(=O)Nc1ccc([N+](=O)[O-])c(C(F)(F)F)c1` [Flutamide] was tested. Which growth did it give?
A: Its growth is 0.177 ± 0.013.

Q: Which growth does the source give for `Nc1ccc(S(=O)(=O)Nc2cnc3ccccc3n2)cc1` [Sulfaquinoxaline sodium salt] here?
A: Its growth is 0.181 ± 0.012.

Q: With `Cc1cnc(NC(=O)C2=C(O)c3ccccc3S(=O)(=O)N2C)s1` [Meloxicam] as the compound, how does the growth read?
A: Its growth is 0.201 ± 0.021.

Q: Which growth does the source give for `CCCc1ncc(C[n+]2ccccc2C)c(N)n1` [Amprolium hydrochloride] here?
A: The growth was 0.187 ± 0.0079.

Q: With `COc1cc(C(=O)OCCCN2CCCN(CCCOC(=O)c3cc(OC)c(OC)c(OC)c3)CC2)cc(OC)c1OC` [Dilazep dihydrochloride] as the compound, how does the growth read?
A: Its growth is 0.171 ± 0.013.

Q: With `CC(C)(O/N=C(\C(=O)N[C@@H]1C(=O)N2C(C(=O)[O-])=C(C[n+]3ccccc3)CS[C@H]12)c1csc(N)n1)C(=O)O` [Ceftazidime pentahydrate] as the compound, how does the growth read?
A: Its growth is 0.167 ± 0.072.

Q: `O=C(c1ccc(OCCN2CCCCC2)cc1)c1c(-c2ccc(O)cc2)sc2cc(O)ccc12` [Raloxifene hydrochloride] was tested. Which growth did it give?
A: The growth was 0.0658 ± 0.014.

Q: For `CS(=O)(=O)c1ccc([C@@H](O)[C@@H](CO)NC(=O)C(Cl)Cl)cc1` [Thiamphenicol], which growth is on record?
A: Its growth is 0.0792 ± 0.0018.

Q: Which growth does the source give for `CN(C)CC/C=C1\c2ccccc2CSc2ccccc21` [Dosulepin hydrochloride] here?
A: The growth was 0.168 ± 0.015.

Q: With `CCOc1nc2cccc(C(=O)O)c2n1Cc1ccc(-c2ccccc2-c2nnn[nH]2)cc1` [Candesartan] as the compound, how does the growth read?
A: The growth was 0.197 ± 0.0041.

Q: For `CCc1cc(C(N)=S)ccn1` [Ethionamide], which growth is on record?
A: The growth was 0.206 ± 0.011.

Q: Which growth does the source give for `CN(C)CCCC1(c2ccc(F)cc2)OCc2cc(C#N)ccc21` (stereo not given) [Citalopram Hydrobromide] here?
A: Its growth is 0.191 ± 0.022.

Q: Which growth does the source give for `Cn1c(=O)c2c(ncn2C)n(C)c1=O` [Caffeine] here?
A: Its growth is 0.192 ± 0.01.

Q: With `COc1ccc(C(=O)NCc2ccc(OCCN(C)C)cc2)cc1OC` [Itopride] as the compound, how does the growth read?
A: Its growth is 0.228 ± 0.028.

Q: With `Cn1cnc([N+](=O)[O-])c1Sc1ncnc2[nH]cnc12` [Azathioprine] as the compound, how does the growth read?
A: The growth was 0.202 ± 0.016.
